Experimental findings from PubChem BioAssay (EPA / NIEHS) are described below.

The structures appear in SMILES notation. Activity calls are given as the source filed them. Rule for the calls: active = hit-call score of the fitted dose curve at least 0.9, where 1 is the maximum; inactive = score below 0.9.

Read-out in this assay: Human Leukocyte Antigen - DR isotype (HLADR), HLA-DRA (gene 3122)
Kind of assay: BSK_BE3C_HLADR: BioMAP Diversity Plus: BE3C Assay for Human Leukocyte Antigen - DR isotype (HLADR) Biomarker Activity (AID 2283032). Particulars: primary human bronchial epithelial cells; actives raise or lower the signal. How it is done:
BSK_BE3C is a cell-based, multiplexed-readout assay that uses bronchial epithelial cell, a human lung primary cell, with measurements taken at 24 hours after chemical dosing in a 96-well plate.BSK_BE3C_HLADR is an assay component measured in the BSK_BE3C assay. It measures HLA-DR antibody related to regulation of gene expression using ELISA technology.Data from the assay component BSK_BE3C_HLADR was analyzed into 1 assay endpoint. This assay endpoint, BSK_BE3C_HLADR, was analyzed with bidirectional fitting relative to DMSO as the negative control and baseline of activity. Using a type of binding reporter, gain or loss-of-signal activity can be used to understand changes in the signaling as they relate to the gene HLA-DRA. Furthermore, this assay endpoint can be referred to as a primary readout, because this assay has produced multiple assay endpoints where this one serves a signaling function. To generalize the intended target to other relatable targets, this assay endpoint is annotated to the cell adhesion molecules intended target family, where the subfamily is MHC Class II.
The levels of cell surface (or secreted, indicated by the prefix "s") biomarker endpoints were measured by ELISA. Overt cytotoxicity to cells in confluent adherent cultures (all systems other than the BT system) was assessed by measuring total protein levels using sulforhodamine B (SRB) staining in parallel cultures at the time of biomarker measurements, indicated as SRB endpoints. For proliferation assays for adherent cell types, individual cell types are cultured at sub-confluence and relative cell numbers quantified by SRB staining at time points optimized for each system (48 h: 3C and CASM3C systems; 72 h: BT and HDF3CGF systems; 96 h: SAg system). SRB was performed by staining cells with 0.1% SRB after fixation with 10% TCA and reading wells at 560 nm.Viability and proliferation of PBMC (T cells) was quantified by Alamar Blue reduction for the SAg and BT systems. For PBMC viability (referred to as PBMC Cytotoxicity within the assay endpoint names), cells were plated (75,000/well in a 96-well plate) and then chemical samples added for 1 h before addition of activators, SEB and TSST-1 (20 ng/mL final concentration each). Cells were incubated for 90 h. Then, Alamar Blue (20 uL/well) (Invitrogen, Cat DAL1100) was added for 6 h, and the plates were read with a fluorescence microplate reader at 546/580 nm (excitation/emission). For PBMC proliferation, cells were plated and activated as above but incubated for only 16 h prior to addition of Alamar Blue. Plates were read after 6 h.
In the case of `O=C(O)Cn1c(=O)n(Cc2ccc(Br)cc2F)c(=O)c2ccc(Cl)cc21`, the result was inactive.
Turning to `COc1ccc2cc(S(=O)(=O)N[C@H](CC(=O)N[C@H](Cc3ccc(CN4[C@H](C)CCC[C@@H]4C)cc3)C(=O)N(C)C(C)C)c3ccc4c(c3)OCO4)ccc2c1`, the AC50 (as a rule, the concentration at which the activity in the assay is half-maximal) is 32.8 µM (active).
As to `O=c1ccc2ccccc2o1`, the outcome was inactive.
Take `CC(C)(c1cc(Br)c(O)c(Br)c1)c1cc(Br)c(O)c(Br)c1`: the concentration at half-maximal activity (AC50) is 7.25 µM (active).
Consider `CC(=O)N1CCN(c2ccc(OC[C@H]3CO[C@](Cn4ccnc4)(c4ccc(Cl)cc4Cl)O3)cc2)CC1`, for which the AC50 was 33.3 µM (active).
As to `Oc1ccc2ccccc2c1`, the outcome was inactive.
Still for that read-out and setting: the same measure for `OCCO`: “inactive”.
For `CCOC(=O)O[C@H](C)OC(=O)c1ccc2c(c1)cc(C(=O)NC1CCN(C(C)C)CC1)n2Cc1cc(-c2ccc(Cl)s2)on1`, the AC50 was 10.7 µM (active).
Same read-out and setting: the result for `CC(C)(C)c1csc(-c2cc3cc(OCc4ccccc4CC(=O)O)ccc3o2)n1` reads 6.97 µM (active).
On to `CC(C)(O)c1ccc(CNC(=O)c2cccnc2Oc2ccc3nonc3c2)cc1`, for which the result was inactive.
Consider `O=C(O)Cc1cc(I)c(Oc2ccc(O)c(I)c2)c(I)c1`, for which the AC50 is 17.6 µM (active).
In the case of `c1ccc2n[nH]nc2c1`, the outcome was inactive.
In the case of `CN1C(=O)N(c2ccccc2Br)Cc2cnc(Nc3ccc4c(c3)OCC(CO)O4)nc21` (stereo not given), the AC50 was 28.5 µM (active).
Still for that read-out and setting: the same measure for `CC/C(=C(/CC)c1ccc(O)cc1)c1ccc(O)cc1`: 23.4 µM (active).
For `CC1=CC(=O)/C(=C(/C)O)C(=O)O1`, the outcome was inactive.
On the same count and under the same terms, the result for `CC1(C)NC(=O)N(c2ccc([N+](=O)[O-])c(C(F)(F)F)c2)C1=O` reads “inactive”; that for `C[C@]12CC[C@@H]3c4ccc(O)cc4CC[C@H]3[C@@H]1CCC2=O`, “inactive”; that for `CCCCCc1ccc(N)cc1`, “inactive”.
Take `O=C1CCC(C2CCCCC2)CC1`: the AC50 is 25.9 µM (active).
As for `O=C=NCCCCCCN=C=O`, the outcome was inactive.
Same read-out and setting: the result for `CCCCCCCCCCCCO` reads “inactive”.
Consider `NCc1cccc(C2CCN(C(=O)c3ccc(C#Cc4ccccc4F)o3)CC2)c1`, for which the AC50 is 6.79 µM (active).
As for `O=C(O)c1ccccc1C(=O)OCc1ccccc1`, the outcome was inactive.
For the molecule `CCCCCCCCCCCO`, the outcome was inactive.
The same measure, in the same setting: the same measure for `OC12N=C(c3ccccc3)SC1Cc1cc(Cl)ccc12` (stereo not given): “inactive”.
On the same count and under the same terms, the same measure for `CCCCOC(=O)c1ccc(O)cc1`: “inactive”.
In the case of `CN(C)c1ccc(C(=C2C=CC(=[N+](C)C)C=C2)c2ccc(N(C)C)cc2)cc1`, the AC50 was 1.28 µM (active).
For the molecule `O=C1c2ccccc2C(=O)N1CCc1noc(-c2ccc(CN3CCCCCC3)s2)n1`, the result was inactive.
As for `O=C(OCCCCCCOC(=O)c1ccccc1)c1ccccc1`, the result was inactive.
On the same count and under the same terms, the result for `CCCOC(=O)c1cc(O)c(O)c(O)c1` reads “inactive”.
Consider `O=C(Nc1ccc(Cl)cc1)Nc1ccc(Cl)c(Cl)c1`, for which the AC50 was 1.39 µM (active).
Take `CC[C@@H]1C[C@H](N(Cc2cc(C(F)(F)F)cc(C(F)(F)F)c2)C(C)=O)c2cc(C(F)(F)F)ccc2N1C(=O)OC(C)C`: the outcome was inactive.
For the molecule `CCO[Si](CCCNC(N)=O)(OCC)OCC`, the outcome was inactive.
Consider `Cc1ccc2oc(CN(Cc3ccccc3)C(=O)Nc3c(F)cc(F)cc3F)c(-c3ccc(Cl)cc3)c2c1`, for which the outcome was inactive.
With `CCCCCCCCOC(=O)c1cc(O)c(O)c(O)c1`, the AC50 is 22 µM (active).
Consider `c1ccc2ccccc2c1`, for which the result was inactive.
Turning to `CN(C[C@@H](CC[N+]12CCC(C3CCCCC3)(CC1)CC2)c1ccc(Cl)c(Cl)c1)C(=O)c1cc(C(F)(F)F)cc(C(F)(F)F)c1`, the AC50 is 12.6 µM (active).
On to `C[C@]12CC[C@@H]3c4ccc(O)cc4CC[C@H]3[C@@H]1CC[C@H]2O`, for which the outcome was inactive.
Still for that read-out and setting: the result for `Cc1cn([C@H]2C[C@H](N=[N+]=[N-])[C@@H](CO)O2)c(=O)[nH]c1=O` reads “inactive”; that for `CO[C@H]1/C=C/O[C@@]2(C)Oc3c(C)c(O)c4c(O)c(c(/C=N/N5CCN(C)CC5)c(O)c4c3C2=O)NC(=O)/C(C)=C\C=C\[C@H](C)[C@H](O)[C@@H](C)[C@@H](O)[C@@H](C)[C@H](OC(C)=O)[C@@H]1C`, “inactive”.
